# Data reported in PubChem BioAssay (NCATS).
# Values joined by “and” are separate entries in the source; they are usually repeats but may differ in a detail not shown here. Identical values can stand only once. Records with an inconclusive call do not appear. A call without a number means that no potency is given here. Some compounds were tested as several samples or in several runs, with calls that do not always agree. Active and inactive are the calls of the source. The call rests on the fitted dose curve; in most records, active means well fitted inhibition curve with a large enough effect; inconclusive means small, poorly fitted or top-dose-only effect; inactive means no such curve, though single readings can be large or run the other way.
# Molecular target: Cytochrome P450 2C19 (Homo sapiens) (UniProt P33261)
# Sequence (P33261 whole entry, looked up): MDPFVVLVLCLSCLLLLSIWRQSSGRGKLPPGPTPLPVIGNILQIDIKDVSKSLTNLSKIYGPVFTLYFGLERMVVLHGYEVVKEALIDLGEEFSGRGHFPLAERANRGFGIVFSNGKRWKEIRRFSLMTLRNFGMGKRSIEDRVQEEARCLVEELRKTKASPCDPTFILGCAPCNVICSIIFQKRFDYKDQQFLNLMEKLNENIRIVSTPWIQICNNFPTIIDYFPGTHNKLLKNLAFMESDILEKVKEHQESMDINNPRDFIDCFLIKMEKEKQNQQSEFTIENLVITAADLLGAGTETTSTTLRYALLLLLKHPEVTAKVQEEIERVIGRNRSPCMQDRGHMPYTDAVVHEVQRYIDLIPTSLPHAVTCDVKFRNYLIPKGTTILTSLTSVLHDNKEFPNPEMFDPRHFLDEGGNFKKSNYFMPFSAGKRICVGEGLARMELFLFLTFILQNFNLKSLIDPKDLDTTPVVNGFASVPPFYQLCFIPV
# Assay: qHTS Assay for Inhibitors and Substrates of Cytochrome P450 2C19 (AID 899); further: nearly all actives have a fitted effect of over 60% in size
# Conditions: recombinant CYP2C19, luciferin-H EGE luminescence; series mostly up to 57.1 µM
# How it was run: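 Signal comes from luciferase acting on luciferin released by CYP2C19-mediated hydroxylation of Luciferin-H EGE, 10uM (KM). Assay mix: 5nM enzyme, 50mM KPO4; 60 min at 37C with NADPH regeneration. Data normalized against 57uM ketoconazole.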
# Potency means the concentration at half of the fitted maximal effect.
row,Structure (SMILES),Potency
1,Oc1cc(O)c2c(c1)O[C@H](c1ccc(O)c(O)c1)[C@@H](O)C2,inactive
2,CC(=O)N[C@@H](Cc1c[nH]c2ccccc12)C(=O)OCc1cc(C(F)(F)F)cc(C(F)(F)F)c1,7.94 µM (active)
3,NC(N)=NC(N)=Nc1ccccc1,inactive
4,CNC(=O)c1cc2c(cn1)[nH]c1ccccc12,inactive
5,O=c1cc(-c2ccccc2)[nH]c2nc(Cl)ccc12,inactive
6,O=C(O)c1ccccc1Nc1cccc(OCc2ccc3ccccc3n2)c1,inactive and 5.01 µM (active)
7,CC(=O)NNC(=O)N1Cc2ccccc2Oc2ccc(Cl)cc21,inactive
8,Cn1c(=O)c2[nH]c(-c3ccc(S(=O)(=O)O)cc3)nc2n(C)c1=O,inactive
9,CCCc1c(-c2ccc(O)cc2)nn(-c2ccc(O)cc2)c1-c1ccc(O)cc1,10 µM (active)
10,Nc1nc2ccc(Cl)cc2c2nc(-c3ccco3)nn12,inactive
11,C=C1C(=O)O[C@@H]2[C@H]3O[C@]3(C)CCC=C(C)CC[C@@H]12,inactive
12,COCc1nc2c([nH]1)c(=O)n(C)c(=O)n2CC(C)C,inactive
13,O=c1[nH]c(=O)c2nc3ccccc3nc2[nH]1,inactive
14,O=C(O)c1cc2cc(F)ccc2[nH]1,inactive
15,Cn1cc(C(=O)OCC2CCN(CCNS(C)(=O)=O)CC2)c2ccccc21,inactive
16,O=C1Cc2c([nH]c3ccc(Br)cc23)-c2ccccc2N1,inactive
17,OC1(c2ccc(Cl)cc2)CCN(Cc2c[nH]c3ccccc23)CC1,inactive
18,CCn1c(=O)[nH]c2cc(Cl)c(Cl)cc21,inactive
